High-throughput results deposited in PubChem by National Center for Advancing Translational Sciences (NCATS).
An excerpt weighted towards active compounds, which were near 3.8% of everything screened.
TGFb inhibitor: qHTS for Inhibitors of TGF-b; HepG2 CAGA-GFP TGF-b/SMAD3 reporter, GFP fluorescence, 18 h; TGF-beta stimulated, 500 pg/mL final; Potency, µM (highest dose often 46.1 µM), for the others: at the highest dose activity, negative = inhibition, actives largely listed as inhibitors; hit rate 1.2% among 410,000; AID 588855, 2011; note: % is set by controls: 0 for no effect and ±100 for the full control effect; nearly all actives have a fitted effect of over 65% in size
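Cell-based qHTS in HEPG2 carrying a CAGA-GFP Smad reporter; compounds added before 500 pg/mL final TGF-beta, 18 h incubation at 37 degrees C, GFP fluorescence quantified per cell by imaging cytometry.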
ATXN viability: Viability Counterscreen for Primary qHTS for Inhibitors of ATXN expression. hit rate 0.49% among 400,000. S2 cells (HEK-293 line with an ATXN2-luciferase reporter) viability, CellTiter-Fluor protease fluorescence, 24 h. Potency, µM (doses to about 56.7 µM), usual class: cytotoxic; note: nearly all actives have a fitted effect of over 40% in size
ATXN2 expr inh: Primary qHTS for Inhibitors of ATXN expression. hit rate 0.72% among 360,000. HEK-293 ATXN2-luciferase reporter, luminescence, 24 h. Potency, µM (highest dose often 57 µM), without a hit: at the highest dose activity change, negative = inhibition, hits mostly inhibitors. AID 1745845, 2022; note: % is set by controls: 0 for no effect and ±100 for the full control effect; nearly all actives have a fitted effect of over 55% in size
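qHTS (up to 57 uM final) was run with 24 h compound exposure of reporter cells at 37 °C. Each well was multiplexed: SteadyGlo luminescence measured ATXN2-luciferase expression after a fluorogenic Gly-Phe-AFC viability readout (25 uM final).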
A549 viability: Nrf2 qHTS screen for inhibitors: counterscreen for cytotoxicity; AID 504648, 2011; A549 ARE-Fluc cells, CellTiter-Fluor viability, 18-24 h; Potency, µM (series often up to 46 µM), inactives show at the highest dose activity change, negative = cytotoxicity, usual class: inhibitors; hit rate 0.16% among 390,000; note: % is set by controls: 0 for no effect and ±100 for the full control effect
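A549 ARE-Fluc cells in 5% FBS OPTI-MEM, 5000 cells/well, rested 2 h then exposed to compounds in concentration-response for 18-24 h at 37 °C. Viability by CellTiter-Fluor fluorescence (Ex 405/Em 525) after 30 min; luciferase luminescence (BugLite, 15 min, RT) read afterwards.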
Nrf2 block: Nrf2 qHTS screen for inhibitors; A549 ARE-Fluc reporter, luciferase luminescence, 18-24 h; Potency, µM (series often up to 46 µM), without a hit: at the highest dose activity change, negative = inhibition, actives largely listed as inhibitors; hit rate 2.1% among 360,000; AID 504444, 2011; note: % is set by controls: 0 for no effect and ±100 for the full control effect; nearly all actives have a fitted effect of over 60% in size
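Two sequential reads on A549 ARE_Fluc cells exposed to compound for 18-24 h: a CellTiter-Fluor fluorescence read for viability, then a luciferase luminescence read for Nrf2/ARE activity.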
HepG2 viability: qHTS for Inhibitors of TGF-b: Cytotox Counterscreen; HepG2 CAGA-GFP viability, ATP luminescence, 18 h; Potency, µM (titrated, usually from 46.1 µM), inactives show top-dose activity change, negative = cytotoxicity, most hits filed as cytotoxic; hit rate 0.76% among 410,000; AID 588856, 2011
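HepG2 CAGA-GFP cells (1000/well, DMEM with 1% FBS) received compound, then TGF-beta at 500 pg/mL final, and were incubated 18 hours at 37 degrees C. Viability was read by CellTiter-Glo luminescence. Media-only wells were set as complete cell-killing and DMSO as no toxicity.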
* marks the source's active call; other numbers are inactive results; i = inactive; ? = inconclusive; nt = no result given; ! = a repeat was not active; [ ] = dose if it differs, or a comment. Calls come from the whole dose curve; as a rule, active = well fitted curve in the direction sought with a large enough effect; inconclusive = small, poorly fitted or top-dose-only effect, or another doubt; inactive = no such curve, though single readings can be large; an effect the other way counts as inactive or inconclusive. Potency is the fitted concentration of half-maximal effect.

SMILES	TGFb inhibitor	ATXN viability	ATXN2 expr inh	A549 viability	Nrf2 block	HepG2 viability
O=S(=O)(c1ccccc1)N1CCN(S(=O)(=O)c2ccc3c(c2)OCCO3)CC1	nt	nt	nt	-1.3%	11.7%	nt
COc1ccc(C(=O)Nc2oc(-c3ccccc3)c(-c3ccccc3)c2C#N)cc1	-22.8%	i	-2.9%	-24.8%	?	-27.6%
O=c1cc(-c2ccccc2Cl)oc2cc(O)cc(O)c12	-21.4%	i	39.5%	-9.1%	-5.2%	-17.8%
CC1CCN(c2ncnc3ccccc23)CC1	0.0%	i	-11.0%	-13.6%	14.6µM*	-20.4%
CCOC(=O)c1ccccc1NC(=O)CSc1nc(=O)[nH]c2c1CCC2	19.1%	nt	nt	-3.7%	nt	4.3%
O=C(O)CC(CNS(=O)(=O)c1ccccc1)c1ccccc1 (stereo unspecified)	-3.3%	i	1.7%	2.7%	?	-10.3%
CC1(C(=O)NS(=O)(=O)C2CC2)CCCN(C(=O)c2cccs2)C1 (stereo unspecified)	6.4%	i	6.3%	nt	nt	-4.0%
CC(=O)n1cc(N(C(=O)CCl)c2ccc(Cl)cc2)c2ccccc21	?	3.55µM*	nt	?	?	7.94µM*
Cc1c(Cl)cccc1NC(=O)Nc1c[nH]c(=O)[nH]c1=O	11.4%	i	7.5%	-6.3%	-13.2%	1.1%
COC1=CC(=O)C(OC)=C(OC)C1=O	?	25.1µM*	?	-5.7%	2.4%	-111.9%
Cc1cccc(NC(=O)CSc2nc3ccc(N4C(=O)c5ccccc5C4=O)cc3s2)c1C	-7.6%	?	-24.0%	?	20.6µM*	-8.9%
N#Cc1c(NC(=O)CSc2nc(N)cc(=O)[nH]2)sc2c1CCCCCC2	?	i	-32.3%	-4.6%	7.31µM*	-27.8%
CCCCCCC1CC(CSC(=N)N)OC1=O (stereo unspecified)	15.4%	?	-0.5%	-16.9%	nt	-14.4%
COc1ccc(CNC(=O)C(=O)NCC(c2cccs2)S(=O)(=O)c2ccc(C)cc2)cc1 (stereo unspecified)	-25.7%	i	3.7%	-5.9%	nt	-16.6%
COc1cc(/C=N/NC(=O)c2cc(C)oc2C)cc(OC)c1OC	8.5%	i	25.7%	1.5%	11.8%	2.7%
O=S(=O)(c1ccc(SCCOc2ccc(Br)cc2)nc1)N1CCCC1	-5.0%	i	-38.1%	3.3%	16.4µM*	-15.2%
CN(Cc1ccccc1)C(=O)c1ccc(CSc2nc3cccnc3n2Cc2ccccc2)cc1	20µM*	?	-13.6%	?	20.6µM*	-74.4%
Cc1cccc2c1-c1sc(C(=O)NCCCN3CCN(c4cccc(Cl)c4)CC3)cc1CO2	12.6µM*	?	?	1.9%	7.4%[9.27 µM]	-86.2%
COc1ccc2c(CNCc3cccs3)c(C(=O)O)n(Cc3ccccc3C)c2c1	2.1%	nt	nt	-11.0%	9.4%	-7.8%
O=C(CCS(=O)(=O)c1ccccc1)N(CCCN1CCOCC1)c1nc2ccc(F)cc2s1	?	nt	?	-15.1%	24.0%	12.6µM*
Cc1ccc(C)c(S(=O)(=O)NCc2ccc(C(=O)NCc3ccco3)cc2)c1	?	i	4.7%	-1.5%	7.5%	-4.9%
CC1CCCCN1c1nnc(NC(=O)Nc2ccccc2F)s1 (stereo unspecified)	-10.5%	i	70.8%	-24.7%	20.6µM*	-13.4%
CCCCCCCCCCCCCCCCC(C(=O)O)C(O)(CC(=O)O)C(=O)O (stereo unspecified)	nt	i	-7.7%	nt	nt	nt
COc1ccc(-c2nc3c(=O)n(C)c(=O)nc-3n(C)n2)cc1	0.355µM*	nt	nt	1.64µM*	1.46µM*	0.562µM*
Cc1cccc(N2CCN(C(=O)c3ccc(NC4=NC5CS(=O)(=O)CC5S4)cc3)CC2C)c1 (stereo unspecified)	0.8%	?	0.0%	-1.8%	3.8%	0.6%
SMILES	TGFb inhibitor	ATXN viability	ATXN2 expr inh	A549 viability	Nrf2 block	HepG2 viability
Cc1ccc(NC(=O)c2nc(S(=O)(=O)Cc3ccccc3F)ncc2Cl)cc1	?	nt	nt	nt	nt	10µM*
O=C(O)c1ccc2c(c1)C(=O)N(c1nccs1)C2=O	-6.4%	i	-2.2%	1.2%	1.3%	-22.0%
COc1ccc(N2CCN(C(CNS(=O)(=O)c3c(C)cc(C)cc3C)c3ccco3)CC2)cc1 (stereo unspecified)	-18.3%	nt	nt	15.2%	nt	-15.0%
COc1cc(SC)ccc1C(=O)Nc1nc2ccccc2[nH]1	18.4%	i	0.316µM*	-11.7%	1.64µM*	10µM*
CCC(C)c1ccc(C(C)NC(=S)NCc2ccc(F)cc2)cc1 (stereo unspecified)	17.8µM*	i	?	-20.6%	14.6µM*	-22.8%
CSc1cccc(NC(=O)c2cccc3cccnc23)c1	20.0%	i	69.3%	2.1%	?	-11.9%
Cn1cc([C@@H]2C[C@H]3CN(Cc4cccc(Cl)c4)C(=O)[C@]34CCCN24)c(-c2ccccc2)n1	?	?	?	?	20.6µM*	0.0%
O=C(COC(=O)C1=NN(c2ccccc2)C(=O)CC1)Nc1nc(-c2ccc(F)cc2)cs1	1.3%	i	6.3%	6.6%	?	-23.4%
COC(=O)c1ccccc1C(=O)N1CCCC(CCC(=O)NCc2ccc(F)c(F)c2)C1 (stereo unspecified)	12.0%	i	-0.7%	6.7%	23.9%	-12.0%
Cc1[nH]c2ccccc2c1SCCNC(=O)c1ccc(Br)o1	?	i	-10.6%	?	23.1µM*	-38.7%
Cc1oc2ccc(O)c(CN(C)Cc3ccccc3)c2c1C(=O)Nc1ccccc1	?	nt	nt	0.2%	12.6%	1.78µM*
CN1CCN(c2ccc(-c3cc(NC=O)c4ncc(-c5ccc(F)c(Cl)c5)n4c3)cc2)CC1	20µM*	nt	?	nt	nt	-86.4%
O=C(CCNS(=O)(=O)c1ccc(Br)cc1)NC1CCCCC1	-2.7%	i	0.4%	-1.9%	-8.3%	-2.1%
Cc1cccc(NS(=O)(=O)c2ccc3c(c2)CCN3C(=O)CCC(=O)O)c1	0.0%	i	4.0%	4.9%	1.3%	5.3%
CCCc1cc(=O)oc2c3c(c4c(c12)OC(C)(C)C=C4)OC(C)C(C)C3O (stereo unspecified)	?	?	?	-15.8%	?	7.94µM*
O=C(N/N=C/c1cc(O)ccc1Br)c1cccnc1	-26.8%	?	2.82µM*	6.6%	12.0%	-48.7%
COc1ccccc1C(=O)NCCC(=O)Nc1ccc(S(=O)(=O)N2C(C)CCCC2C)cc1 (stereo unspecified)	-18.7%	i	-19.9%	-8.7%	?	4.1%
CCCn1nc([N+](=O)[O-])c(C(C#N)c2nc3ccccc3s2)c(Cl)c1=O (stereo unspecified)	?	i	-0.6%	13µM*	?	11.2µM*
Cc1ccc(S(=O)(=O)N2CCOCC2)cc1C(=O)N(C)CCOc1ccc(Cl)cc1	-30.3%	i	?	-13.4%	?	-60.8%
C[C@H](NC(=O)c1[nH]cnc1C(=O)Nc1ccc(Cl)cc1)c1ccccc1	?	?	?	-10.4%	18.4µM*	-77.0%
